Results from the supplement of paper PMC9254222.
Whole data set: some 1,100 compounds, median “Wnt reporter firefly/Renilla luciferase ratio relative to plate median” near 1.1, cut for the highest 2% near 1.6. This excerpt belongs to a sample that is enriched for the highest values.

Test system: HEK293T (UBE3A T485A transfected, BAR Wnt reporter)
Assay: Wnt reporter firefly/Renilla luciferase ratio relative to plate median (fold (linear ratio)); higher = more Wnt/beta-catenin reporter activation
Conditions: 24 h
Summary of the method: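 HEK293T cells were grown in DMEM with 10% FBS at 37°C and 5% CO2, at 4500 cells/well in white 384-well plates. They were transfected with a BAR firefly luciferase Wnt reporter, TK-Renilla and an expression plasmid using Fugene 6. Four hours later, robots dosed the chemicals at 0.01–100 uM for 24 h, followed by Dual-Glo luciferase readout. Wnt activity (firefly/Renilla ratio) and cell health (raw Renilla) were median-centred per plate, averaged over four biological replicates.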

| SMILES | Wnt reporter firefly/Renilla luciferase ratio (concentration: 0.01 uM) | Wnt reporter firefly/Renilla luciferase ratio (concentration: 0.1 uM) | Wnt reporter firefly/Renilla luciferase ratio (concentration: 1 uM) | Wnt reporter firefly/Renilla luciferase ratio (concentration: 10 uM) | Wnt reporter firefly/Renilla luciferase ratio (concentration: 100 uM) |
| --- | --- | --- | --- | --- | --- |
| O=C(O)CNCP(=O)(O)O [Glyphosate] | 1.29 | 1.38 | 1.39 | 1.04 | 1.75 |
| c1ccc2c(c1)oc1ccccc12 [Dibenzofuran] |  | 1.04 | 0.95 | 1.02 | 1.15 |
| ClC1=C(Cl)C2(Cl)C3C(Cl)C=CC3C1(Cl)C2(Cl)Cl (stereo not given) [Heptachlor] |  | 0.972 | 1.07 | 1.17 | 1.24 |
| NC1=NC(O)C2C3OC4(O)OC(C(O)C2(N1)C4O)C3(O)CO (stereo not given) [Tetrodotoxin (TTX)] | 1.05 | 1.12 | 1.09 | 1.06 | 1.8 |
| CC(=O)N=C1C=CC(=O)C=C1 | 0.925 | 1.17 | 1 | 0.923 | 1.08 |
| CC(Cl)(Cl)C(=O)O [Dalapon] |  | 1.05 | 1.18 | 1.08 | 1.25 |
| Cc1cc(-c2ccc(N)c(C)c2)ccc1N [3,3'-Dimethylbenzidine] |  | 1.15 | 0.925 | 0.831 | 0.556 |
| CCCCOC(=O)c1ccccc1C(=O)O [Monobutyl phthalate] | 1.07 | 1.12 | 2.24 | 1.14 | 1.75 |
| CCCN(CCOc1c(Cl)cc(Cl)cc1Cl)C(=O)n1ccnc1 [Prochloraz] | 1.14 | 1.15 | 0.904 | 1.05 | 0.247 |
| O=C(O)c1nc(Cl)ccc1Cl [Clopyralid] | 1.17 | 1.81 | 1.02 | 0.988 | 1.12 |
| CCCOC/C(=N\c1ccc(Cl)cc1C(F)(F)F)n1ccnc1 [Triflumizole] | 1.29 | 1.65 | 1.53 | 1.91 | 1.72 |
| Clc1ccc(C(Cl)(Cl)Cl)cc1 [4-Chlorobenzotrichloride] |  | 1.23 | 0.884 | 1.42 | 2.38 |
| CCNc1nc(Cl)nc(NC(C)C)n1 [Atrazine] | 1.45 | 1.38 | 1.15 | 1.29 | 1.18 |
| CCCCCCCc1ccc(O)cc1 [4-Heptylphenol] |  | 0.655 | 0.978 | 1.2 | 1.01 |
| CCOP(=S)(OCC)SCSC(C)(C)C [Terbufos] |  | 1.28 | 1.01 | 1.16 | 1.27 |
| CCOc1nc(F)cc2nc(S(=O)(=O)Nc3c(Cl)cccc3Cl)nn12 [Diclosulam] | 1.4 | 1.38 | 0.954 | 1.05 | 0.892 |
| O=C(O)c1c(Cl)ccc2cc(Cl)cnc12 [Quinclorac] | 1.38 | 1.3 | 1.14 | 1.14 | 1.58 |
| Nc1nc(N)nc(NC2CC2)n1 [Cyromazine] | 1.01 | 1.18 | 0.955 | 1.02 | 1.22 |
| c1ccc(N=Nc2ccccc2)cc1 [Azobenzene] |  | 1.35 | 1.05 | 1.38 | 1.1 |
| CN(C)C(=S)[S-].CN(C)C(=S)[S-].[Zn+2] [Ziram] |  | 1 | 0.732 | 0.577 |  |
| COc1nn(CSP(=S)(OC)OC)c(=O)s1 [Methidathion] | 1.41 | 1.74 | 1.33 | 1.56 | 0.818 |
| CNC(=O)Oc1cccc2ccccc12 [Carbaryl] | 0.987 | 1.18 | 1.07 | 0.714 | 0.629 |

| SMILES | Wnt reporter firefly/Renilla luciferase ratio (concentration: 0.01 uM) | Wnt reporter firefly/Renilla luciferase ratio (concentration: 0.1 uM) | Wnt reporter firefly/Renilla luciferase ratio (concentration: 1 uM) | Wnt reporter firefly/Renilla luciferase ratio (concentration: 10 uM) | Wnt reporter firefly/Renilla luciferase ratio (concentration: 100 uM) |
| --- | --- | --- | --- | --- | --- |
| N#Cc1nn(-c2c(Cl)cc(C(F)(F)F)cc2Cl)c(N)c1S(=O)C(F)(F)F (stereo not drawn) [Fipronil] | 0.954 | 0.896 | 0.987 | 0.889 | 0.402 |
| CC(Oc1ccc(Cl)cc1Cl)C(=O)O (stereo not given) [Dichlorprop] | 1.16 | 1.21 | 1.22 | 1.24 | 1.32 |
| CN(C)c1ccccc1 [N,N-Dimethylaniline] |  | 1.11 | 1.11 | 0.912 | 1.02 |
| ClCC(Cl)CCl [1,2,3-Trichloropropane] |  | 1.21 | 1.09 | 1.12 | 1.41 |
| Cc1ccccc1O [o-Cresol] |  | 1.01 | 0.966 | 1.1 | 1.15 |
| CCN(CC)N=O [N-Nitrosodiethylamine] |  | 1.12 | 1.13 | 1.27 | 1.82 |
| CNC(=O)/C=C(\C)OP(=O)(OC)OC [Monocrotophos] | 0.971 | 1.1 | 1.22 | 1.06 | 1.12 |
| C=C(C)C(=O)[O][Sn]([CH2]CCC)([CH2]CCC)[CH2]CCC [Tributyltin methacrylate] |  | 0.639 | 0.638 | 0.679 |  |
| Nc1cc2c3c(c1)C(c1ccccc1)=N[C@@H](NC(=O)c1cccnc1)C(=O)N3CC2 |  | 1.19 | 0.977 | 1.24 | 0.802 |
| C=CCOC(=O)c1ccccc1C(=O)OCC=C [Diallyl phthalate] |  | 1.17 | 1.04 | 1.22 | 1.09 |
| Oc1ccccc1Cl [2-Chlorophenol] |  | 0.951 | 0.944 | 1.24 | 1.52 |
| CCC(C)(c1ccc(O)cc1)c1ccc(O)cc1 [Bisphenol B] |  | 1.11 | 0.969 | 0.999 | 0.0398 |
| Cc1ccc([N+](=O)[O-])cc1C [1,2-Dimethyl-4-nitrobenzene] |  | 0.844 | 1.17 | 1.19 | 1.42 |
| CON(C)C(=O)Nc1ccc(Cl)c(Cl)c1 [Linuron] | 1.1 | 0.829 | 1.11 | 1.17 | 0.524 |
| COC(=O)Nc1nc2ccccc2[nH]1 [Carbendazim] |  | 1.09 | 1.16 | 0.661 | 0.13 |
| Nc1cc(Cl)cc(C(=O)O)c1Cl [Chloramben] |  | 1.14 | 1.12 | 1.34 | 1.49 |
| c1ccc(NNc2ccccc2)cc1 [1,2-Diphenylhydrazine] |  | 1.25 | 1.04 | 1.19 | 1.27 |
| CCCCCOC(=O)c1ccccc1C(=O)OCCCCC [Dipentyl phthalate] |  | 1.06 | 1.36 | 1.14 | 1.15 |
| CCOc1cccc([C@]2(N3CCN(c4ccccc4)CC3)CC[C@@H](C)CC2)c1.CS(=O)(=O)O |  | 1.38 | 0.926 | 1.05 | 1.12 |
| C/C(=N\C#N)N(C)Cc1ccc(Cl)nc1 [Acetamiprid] | 1.26 | 0.96 | 0.904 | 1.08 | 1.18 |
| CCOc1cc(Oc2ccc(C(F)(F)F)cc2Cl)ccc1[N+](=O)[O-] [Oxyfluorfen] | 1.01 | 1.05 | 0.917 | 1.07 | 0.292 |
| CC(C)(C)c1ccc(O)cc1 [4-tert-Butylphenol] |  | 0.97 | 1.1 | 0.863 | 1.21 |

| SMILES | Wnt reporter firefly/Renilla luciferase ratio (concentration: 0.01 uM) | Wnt reporter firefly/Renilla luciferase ratio (concentration: 0.1 uM) | Wnt reporter firefly/Renilla luciferase ratio (concentration: 1 uM) | Wnt reporter firefly/Renilla luciferase ratio (concentration: 10 uM) | Wnt reporter firefly/Renilla luciferase ratio (concentration: 100 uM) |
| --- | --- | --- | --- | --- | --- |
| C#CCOS(=O)OC1CCCCC1Oc1ccc(C(C)(C)C)cc1 (stereo not given) [Propargite] | 1.24 | 1.16 | 1.02 | 0.934 | 0.259 |
| Cn1cc(-c2ccccc2)c(=O)c(-c2cccc(C(F)(F)F)c2)c1 [Fluridone] |  | 1.28 | 0.917 | 0.825 | 0.175 |
| C[C@]12CCC(=O)C=C1CC[C@@H]1[C@@H]2CC[C@]2(C)C(=O)CC[C@@H]12 [4-Androstene-3,17-dione] |  | 1.04 | 1.01 | 1.12 | 0.219 |
| Cn1sc(Cl)cc1=O [5-Chloro-2-methyl-3(2H)-isothiazolone] |  | 1.28 | 1.07 | 1.07 | 0.458 |
| Clc1ccc(C(c2ccc(Cl)cc2)C(Cl)Cl)cc1 |  | 0.983 | 0.999 | 0.984 | 1.16 |
| COP(=S)(OC)SCn1nnc2ccccc2c1=O [Azinphos-methyl] | 1.01 | 0.911 | 0.978 | 0.89 | 0.837 |
| CN(C)c1ccc(Cc2ccc(N(C)C)cc2)cc1 [4,4'-Methylenebis(N,N-dimethylaniline)] |  | 1.02 | 1.07 | 1.14 | 0.474 |
| CN(C)C(=O)Nc1ccc(Cl)cc1 [Monuron] |  | 0.888 | 0.901 | 1.09 | 1.04 |
| COP(=S)(OC)Oc1ccc(SC)c(C)c1 [Fenthion] | 1.02 | 0.993 | 1.04 | 1.08 | 0.984 |
| CCOP(=S)(OCC)Oc1cc(C)nc(C(C)C)n1 [Diazinon] | 0.789 | 0.815 | 1.01 | 1.25 | 1.14 |
| Clc1cccc(Cl)c1 [1,3-Dichlorobenzene] |  | 1.15 | 1.18 | 1.45 | 1.77 |
| CCOC(=O)C(Cl)Cc1cc(-n2nc(C)n(C(F)F)c2=O)c(F)cc1Cl (stereo not given) [Carfentrazone-ethyl] | 1.07 | 0.973 | 0.982 | 0.945 | 1.28 |
| O=[N+]([O-])c1c(Cl)c(Cl)c(Cl)c(Cl)c1Cl [Pentachloronitrobenzene] | 0.743 | 0.765 | 1 | 0.856 | 1.26 |
| Clc1ccccc1-c1nnc(-c2ccccc2Cl)nn1 [Clofentezine] | 1.31 | 1.25 | 0.999 | 1.19 | 1.59 |
| [Cl-].[Cl-].[Hg+2] [Mercuric chloride] |  | 1.21 | 1.07 | 1.69 |  |
| C=CC(N)=O [Acrylamide] |  | 0.86 | 0.905 | 0.839 | 1.1 |
| CS(=O)(=O)c1cc(C(F)(F)F)ccc1C(=O)c1cnoc1C1CC1 [Isoxaflutole] | 1.11 | 1.4 | 1.02 | 1.36 | 1.45 |
| CCc1cccc(C)c1N(C(=O)CCl)C(C)COC (stereo not given) [Metolachlor] | 0.768 | 1.6 | 0.921 | 0.833 | 0.28 |
| CCCCCCCCOC(=O)c1ccccc1C(=O)OCCCCCCCC [Dioctyl phthalate] |  | 1.21 | 1.11 | 1.04 | 1.25 |
| CC(C)N1C(=O)N(c2ccccc2)CSC1=NC(C)(C)C [Buprofezin] | 1.25 | 1.69 | 1.16 | 1.12 | 0.27 |
| C1=Cc2cccc3cccc1c23 [Acenaphthylene] |  | 1.29 | 1.26 | 1.41 | 0.898 |
| CCCCc1ccccc1 [Butylbenzene] |  | 0.995 | 1.31 | 1.01 | 0.948 |
